Laboratory results from the supplement of paper PMC7335073.
The full ranking holds about 4,100 sequences; the median of “relative CpG methylation activity (normalised to average over all NNNCGNNN flanks)” is about 0.87, and the highest 2% start at about 2.4. The entries come from a sample that favours the highest values as a whole.

molecular target: DNMT3A catalytic domain (mouse) (UniProt O88508); assay: relative CpG methylation activity (normalised to average over all NNNCGNNN flanks) (relative (1 = mean)); higher = more methylation of the central CpG; settings: system: in vitro, murine catalytic domain; CpG state: hemimethylated substrate pool; residues: 608-908
Experimental: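 Deep enzymology: a pool of dsDNA substrates with a central CpG flanked by 10 random nucleotides on each side was methylated by the murine DNMT3A or DNMT3B catalytic domain (0.8 mM SAM, 37 °C, 60 min). Methylation was then read out by hairpin ligation, bisulfite conversion and NGS. Values are the average methylation of each NNNCGNNN context (±3 flanks; the outer flanks are random and averaged over), normalised to the overall mean, so 1 = average activity.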

Sequence | relative CpG methylation activity
TGCCGCGC | 0.766
TCCCGTAT | 0.643
TTACGCTA | 1.94
ATACGGTG | 0.775
CGGCGTTT | 0.165
CGCCGCCT | 1.48
CAACGCTA | 0.826
CTCCGCGT | 1.98
CACCGGAA | 0.755
GTTCGCTC | 2.37
CTACGCCC | 2.62
ATCCGCGA | 1.03
TTACGTCG | 2.52
GGGCGCCA | 1.15
ATACGACG | 1.73
ATGCGCCG | 2.39
GCACGGGC | 1.47
GACCGGCA | 0.909
AGACGATG | 0.457
GTACGTCC | 2.41

Sequence | relative CpG methylation activity
TTACGCCG | 2.29
TGTCGAAC | 0.773
ACTCGTAG | 0.496
CCACGCTC | 2.5
TGACGTAC | 0.438
GGCCGCTT | 1.75
TGTCGGTC | 0.542
TACCGGGC | 0.455
TGACGTGA | 0.475
GTGCGCTA | 1.91
CGACGCTC | 1.38
GGCCGGGC | 0.75
AACCGCCT | 1.76
ATCCGCTC | 2.37
TTGCGTCC | 2.39
CTACGCAT | 1.97
GTCCGCTA | 1.9
GGCCGCCG | 1.34
GAACGTCC | 1.06
GCACGACG | 0.957

Sequence | relative CpG methylation activity
TTACGTTT | 1.72
GTACGCTG | 1.88
GACCGTCG | 1.29
TTGCGGTC | 1.43
TCACGCTA | 1.56
CTACGCTT | 2.38
GTACGAGC | 2.12
CTACGTGA | 1.2
TTCCGCCG | 2.55
CAACGTCC | 1.67
TGCCGAGC | 1.38
AGACGTCA | 1.03
CGTCGAGC | 1.06
TATCGCCT | 1.86
TTCCGATC | 2.29
ATACGACC | 2.41
GAGCGCTT | 2.07
CCGCGGGT | 1.11
